Screens from PubChem.
TcdB inh: blocks C. difficile toxin B glycohydrolase activity; P18177; TcdB glycohydrolase enzymatic assay, plate reader; inhibition, % at 9.99 µM; 0.24% of 350,000 active; in the data active = inhibition above about 10%
PfHsp40 yeast: restores yeast growth despite PfHsp40 toxicity | S. cerevisiae expressing PfHsp40, growth rescue, ATP luminescence | growth rescue, % at 12.5 µM | 0.68% of 340,000 active; in the data active = growth rescue above about 28%, passing the limit was not always enough;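 note: yeast W303a lacking pdr1 and pdr3 grown in galactose medium; growth measured after three days at 30 °C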
BioA inh-1: BioA (M. tuberculosis) enzyme inhibition; 0.096% of 360,000 active; AID 602481; purified M. tuberculosis BioA enzyme, plate reader; inhibition, % at 9.99 µM; in the data active = inhibition above about 40%
FadD28 FP inh: blocks FadD28 binding to the bisubstrate probe | fluorescence polarization | inhibition, % at 12.5 µM | 0.22% of 360,000 active; in the data active = inhibition above about 8.5%, passing the limit was not always enough
PrP UTR inh: inhibition of PrP 5' UTR reporter expression | cell-based PrP 5' UTR mRNA reporter, plate reader | 0.35% of 340,000 active | AID 488862 | inhibition, % (no concentration beside the values); in the data active = inhibition above about 52%; note: 0 = median of the neutral control wells
PrP 5UTR single: prion 5' UTR mRNA inhibition, cherry-pick retest; inhibition, % at 2.5 µM; shares compounds with PrP UTR inh; AID 504592; cell-based prion protein 5' UTR reporter, plate reader; 48% of 1,100 active; in the data active = inhibition above about 54%
BioA inh-2: inhibitors of Mycobacterium tuberculosis BioA enzyme; shares compounds with BioA inh-1; purified BioA enzyme, plate reader, dose response; max activity, %; 310 tested, under 10 active; AID 651679;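 note: top concentration of the dilution series was 10 µM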
HepG2 cytotox: cytotoxicity in HepG2 cells. shares compounds with BioA inh-1. plate reader. max activity, %. 310 tested, under 10 active. AID 651898
3T3 cytotox 5: NIH3T3 viability loss; shares compounds with BioA inh-1; NIH3T3 cytotoxicity, plate reader; activity change, negative = cytotoxicity, % at 26 µM; 310 tested, under 10 active; AID 651900
Active calls of the source: *; i = inactive; ? = inconclusive; nt = not tested or not shown; [ ] = dose if it differs, or a comment. An excerpt weighted towards active compounds, which were near 1.1% of everything screened. Unless noted, the rule behind the calls is not given here.

SMILES | TcdB inh | PfHsp40 yeast | BioA inh-1 | FadD28 FP inh | PrP UTR inh | BioA inh-2 | HepG2 cytotox | 3T3 cytotox 5 | others
C[C@H](CO)N1C[C@H](C)[C@H](CN(C)S(=O)(=O)c2cccs2)Oc2ccc(NS(=O)(=O)c3ccc(F)cc3)cc2CC1=O | -0.6 | nt | 2.1 | nt | nt | nt | nt | nt
CCC(=O)N1CC[C@@H]2[C@H]1c1cc(-c3cccc(F)c3)ccc1N(C)[C@@H]2CO | nt | nt | 89.5* | nt | nt | -4.1 | i | -6.6[23.5 µM]
O=C(C[C@@H]1CC[C@H]2[C@@H](COC[C@H](O)CN2C(=O)c2cnccn2)O1)NCc1ccccc1 | 0.6 | nt | -4.7 | nt | nt | nt | nt | nt
CC(=O)c1ccc(N2CCN(c3ncccn3)CC2)c([N+](=O)[O-])c1 | 1.7 | 0.8 | 66.8* | -2.7 | -14.1 | -1.9 | -9.1 | -1.3
COCC(=O)Nc1ccc2c(c1)[C@@H]1C[C@H](CC(=O)N3CCCCC3)O[C@H](CO)[C@@H]1O2 | nt | nt | -4.7 | nt | nt | nt | nt | nt
O=[N+]([O-])c1ccc(C[n+]2c(-c3ccccc3)cc(-c3ccccc3)cc2-c2ccccc2)cc1 | 0.8 | 1.1 | 58.6* | -1.6 | 0.7 | -4.1 | -9.1 | 0.1
C[C@@]12CCC3[C@@](CCC4[C@@]3(C)CCC[C@@]4(C)C(=O)NC3CCCCC3)(CC1=O)C2 (some centres undefined) | -2.9 | 3.8 | -0.6 | -1.3 | -21.1 | nt | nt | nt
CCOCCOC(=O)c1[nH]c2c(c1C)C(=O)CC(c1cc(OC)c(OC)c(OC)c1)C2 (centres undefined) | 3.4 | 0.4 | 14.7 | -1.4 | -0.6 | nt | nt | nt
O=C(Nc1nccs1)[C@H]1[C@H](CO)[C@H]2Cn3c(ccc(-c4cncnc4)c3=O)[C@H]2N1CC1CCCC1 | -0.6 | nt | 1.0 | nt | nt | nt | nt | nt
C[C@@H]1CN([C@H](C)CO)S(=O)(=O)c2ccc(C3=CCCC3)cc2O[C@@H]1CN(C)C(=O)CN(C)C | -0.3 | nt | 2.1 | nt | nt | nt | nt | nt
Cc1cc(C(=O)COC(=O)c2ccccc2Br)c(C)n1CC1CCCO1 (centres undefined) | 0.9 | -2.2 | 1.0 | 0.0 | 77.4* | nt | nt | nt | PrP 5UTR single=70.9*
CCC1=C(OC(=O)N(CC)CC)N2C(=O)OC(=NCc3ccccc3)[C@]2(C)[C@H]2C1=CC[C@H]1C(=O)N(c3ccccc3)C(=O)[C@H]12 | -3.3 | -0.3 | -3.6 | -0.6 | 4.2 | nt | nt | nt
COc1cc(C(=O)N2Cc3cc4ccccc4nc3C2C)cc(OC)c1OC (centres undefined) | 0.5 | nt | 68.7* | -0.3 | nt | -4.0 | 25.4 | 7.2
COc1cc2c(cc1NC(=O)c1cccnc1)CCCC2 | nt | 0.1 | 55.9* | -0.1 | -9.7 | -7.2 | -11.6 | -8.1
COc1cc(-c2nc3ccccc3nc2-c2ccc(O)c(OC)c2)ccc1O | 9.6 | -0.1 | 51.0* | -1.9 | -14.8 | -5.8 | 12.1 | 2.0
COCC(=O)N1C[C@H]2[C@@H](c3ccccc31)[C@H](CO)N2C(=O)C1CC1 | -0.8 | nt | -2.2 | nt | nt | nt | nt | nt
CO[C@@H]1CN(C)C(=O)c2cc(NS(C)(=O)=O)ccc2OC[C@@H](C)N(C)C[C@@H]1C | -0.9 | nt | -1.4 | nt | nt | nt | nt | nt
COc1cc2cc(c1Cl)N(C)C(=O)CC(OC(=O)C(C)N(C)C(C)=O)C1(C)OC1C(C)C1CC(O)(NC(=O)O1)C(OC)C=CC=C(C)C2 (centres undefined) | 0.7 | -1.2 | nt | -3.9 | 52.7* | nt | nt | nt | PrP 5UTR single=92.3*
COc1ccc(C2c3c(oc4ccc(Cl)cc4c3=O)C(=O)N2CCN2CCOCC2)cc1 (centres undefined) | 1.5 | 1.2 | 72.5* | -5.3 | -12.6 | -6.0 | 10.2 | 5.9
Cc1cccc(-n2c(SCC(=O)N(C)C3CCS(=O)(=O)C3)nc3ccccc3c2=O)c1C (centres undefined) | 0.8 | 1.3 | 47.2* | -4.2 | -26.2 | 2.6 | 17.3 | 4.2
CC(C)CC#Cc1cnc2c(c1)C(=O)N([C@@H](C)CO)C[C@H](C)[C@@H](CN(C)C(=O)Cc1ccncc1)O2 | 0.1 | nt | -3.0 | nt | nt | nt | nt | nt
Cc1nc(-c2cccnc2)sc1C(=O)Nc1cccc(C(F)(F)F)c1 | nt | 3.1 | 50.5* | -6.4 | -9.0 | -9.1 | ? | -2.2
CCN(CC)CCNC(=O)c1cn(CC)c2ccc(S(=O)(=O)N3CCc4ccccc4C3)cc2c1=O | 2.2 | -0.9 | 58.5* | -2.4 | -7.2 | -6.2 | -7.6 | 0.1
CCCC#Cc1cnc2c(c1)C(=O)N([C@H](C)CO)C[C@H](C)[C@@H](CN(C)C(=O)c1cccc(F)c1)O2 | 0.6 | nt | 0.1 | nt | nt | nt | nt | nt
Cc1ccc(-c2nnc(N3CCN(C(=O)CSc4ncn[nH]4)CC3)c3ccccc23)cc1 | nt | -0.8 | 52.1* | -2.9 | -0.4 | -7.7 | 5.7 | -0.7
SMILES | TcdB inh | PfHsp40 yeast | BioA inh-1 | FadD28 FP inh | PrP UTR inh | BioA inh-2 | HepG2 cytotox | 3T3 cytotox 5 | others
COc1cccc(CNC(=O)[C@H]2N[C@H]3c4ccc(/C=C/c5ccccc5)c(=O)n4C[C@H]3[C@@H]2CO)c1 | -1.1 | nt | -0.9 | nt | nt | nt | nt | nt
C=CCn1c(C)cc(C(=O)COC(=O)c2ccc(N)c([N+](=O)[O-])c2)c1C | -1.0 | -1.4 | nt | -3.5 | -110.2 | nt | nt | nt
COCC(=O)Nc1ccc2c(c1)C(=O)N(C)C[C@@H](OC)[C@@H](C)CN(C(=O)NC(C)C)[C@H](C)CO2 | -1.7 | nt | -0.6 | nt | nt | nt | nt | nt
O=C(Nc1ccc2ccccc2c1)c1cccnc1 | nt | -1.4 | 17.3 | -1.9 | -69.3 | nt | nt | nt
CCCCN1C(=O)c2ccc(C(=O)Nc3cccnc3)cc2C1=O | nt | 0.4 | 81.7* | 0.8 | -9.5 | -6.8 | 5.5 | -1.1
O=C(CCN1CCCCC1)N[C@H]1CC[C@@H](CCn2cc(-c3ccccc3)nn2)O[C@@H]1CO | 0.0 | nt | 0.5 | nt | nt | nt | nt | nt
C[C@@H]1CN([C@@H](C)CO)C(=O)Cc2cc(NC(=O)Nc3ccccc3)ccc2O[C@H]1CN(C)C(=O)Nc1ccc(F)cc1 | 0.0 | nt | 5.8 | nt | nt | nt | nt | nt
O=c1c2ccccc2sc2ccc(C#CC3(O)CCCCC3)cc12 | -5.1 | 0.0 | -4.6 | -1.8 | 92.3* | nt | nt | nt | PrP 5UTR single=86.3*
CCOCCOC(=O)c1[nH]c2c(c1C)C(=O)CC(c1ccccc1)C2 (centres undefined) | 0.5 | -1.1 | 0.1 | -0.9 | 80.8* | nt | nt | nt | PrP 5UTR single=90.5*
CC(=O)c1ccc(C(=O)N2CCCC(CCC(=O)N(C)CCc3ccccn3)C2)s1 (centres undefined) | -1.5 | -0.5 | 66.1* | 1.4 | -23.3 | 3.0 | -15.0 | -9.7
O=[N+]([O-])c1cnccc1-n1nnc2ccccc21 | 0.6 | nt | nt | nt | nt | nt | nt | nt
CN1c2ccc(-c3cccc(F)c3)cc2[C@H]2[C@H](CCN2C(=O)C2CCOCC2)[C@H]1CO | 2.3 | nt | 75.7* | nt | nt | -2.9 | i | -0.7
CC(C)c1cn(CC[C@@H]2CC[C@@H](NS(=O)(=O)c3ccc(Cl)cc3)[C@H](CO)O2)nn1 | -0.7 | nt | -0.2 | nt | nt | nt | nt | nt
Cc1ccc2cc(CN(Cc3cccs3)Cc3nnnn3CC3CCCO3)c(=O)[nH]c2c1 (centres undefined) | 2.2 | 0.0 | 2.2 | -8.7 | -22.9 | nt | nt | nt
CN1c2ccc(-c3cccc(F)c3)cc2[C@H]2[C@H](CCN2C(=O)c2ccncc2)[C@H]1CO | nt | nt | 95.0* | nt | nt | -11.5 | i | 2.4
O=C(Nc1ccc(Cl)c(-c2nc3ccccc3[nH]2)c1)c1cccnc1 | nt | -0.2 | 64.3* | -13.8 | -11.0 | 23.3 | 21.6 | -6.2
COc1ccc(C(=O)Nc2cccnc2)cc1OC | nt | 13.2 | 56.7* | 0.2 | 6.1 | -5.4 | 23.7 | -1.9
C[C@H](CO)N1C[C@H](C)[C@H](CN(C)Cc2ccc(C(=O)O)cc2)Oc2ccc(NS(=O)(=O)c3ccccc3)cc2CC1=O | -1.1 | nt | nt | nt | nt | nt | nt | nt
COc1ccc(-c2c(C#CC(C)(C)O)c3ccccc3n2C)cc1 | 0.5 | -0.1 | 0.4 | -0.6 | -13.2 | nt | nt | nt
